Results taken from PubChem BioAssay (NCATS).
Inconclusive results are not listed. Some compounds were tested as several samples or in several runs, with calls that do not always agree. A number with no mark means an inactive call. The source made the active and inactive calls. Calls follow the shape of the dose curve; as a rule, active = well fitted inhibition curve with a large enough effect; inconclusive = small, poorly fitted or top-dose-only effect; inactive = flat fitted curve, though single readings scatter.

tested on: HaCat; experiment: Cytotoxic Profiling of Annotated Libraries Using Quantitative High-Throughput Screening (AID 1296008); conditions: Five cell lines viability, CellTiter-Glo ATP luminescence, 48-72 h; max response: hits give low values; also: nearly all actives have a fitted effect of over 60% in size
Outline: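 Cytotoxicity was measured as CellTiter-Glo ATP luminescence, read after 10 min at room temperature. Compound treatment of the cells lasted 48 or 72 hr at 37 degrees Celsius in a qHTS format.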
% is scaled to controls: 0 for no effect and ±100 for the full control effect; potency is read from the fitted curve at half-maximal effect.

Row | Structure (SMILES) | outcome | Potency | max response
1 | C=CC(=O)Nc1cc(NC(=O)c2ccc(C)c(NC(=O)c3ccno3)c2)cc(C(F)(F)F)c1 | inactive |  | 
2 | N#CC(=C(N)Sc1ccc(N)cc1)c1ccccc1C(F)(F)F |  | 1.66 µM (active) | 
3 | N#Cc1c(C2CCNCC2)cc(-c2c(O)cccc2OCC2CC2)nc1N |  |  | -15.5%
4 | CC(C)(O)CC[C@@H](O)[C@](C)(O)[C@H]1CC[C@@]2(O)C3=CC(=O)[C@@H]4C[C@@H](O)[C@@H](O)C[C@]4(C)[C@@H]3CC[C@]12C |  |  | -11.3%
5 | COc1ccc(Nc2cc(-c3cnc(N)nc3)nc(N3CCOCC3)n2)cn1 |  | 2.64 µM (active) | 
6 | CC(C)[C@H](CO)Nc1nc(Nc2cccc(Cl)c2)c2ncn(C(C)C)c2n1 |  | 16.6 µM (active) | 
7 | OCCNC1CCCc2c1[nH]c1ccc(-c3ccccc3)cc21 (centres undefined) | inactive |  | 
8 | CCCCCCCCc1ccc(CCC(N)(CO)CO)cc1 |  | 18.7 µM (active) | 
9 | Cc1ccc(-n2[nH]c(C)c(N=Nc3cccc(-c4cccc(C(=O)O)c4)c3O)c2=O)cc1C |  | 21.1 µM (active) | 
10 | Cn1cc(-c2ccc3ncc(Cc4ccc5ncccc5c4)n3n2)cn1 |  | 20.6 µM (active) | -43.1%
11 | CC(C)NC[C@@H](C(=O)N1CCN(c2ncnc3c2[C@H](C)C[C@H]3O)CC1)c1ccc(Cl)cc1 |  | 4.18 µM (active) | 
12 | Cc1cncc2cccc(S(=O)(=O)N3CCCN(C(=O)CN)C[C@@H]3C)c12 |  | 8.33 µM (active) | 
13 | COc1cccc2c1C(=O)c1c(O)c3c(c(O)c1C2=O)C[C@@](O)(C(=O)CO)C[C@@H]3O[C@H]1C[C@H](N)[C@H](OC2CCCCO2)[C@H](C)O1 (some centres undefined) |  | 2.35 µM (active) | 
14 | Nc1nc(N)c2nc(-c3cccc(O)c3)c(-c3cccc(O)c3)nc2n1 |  | 14.8 µM (active) | 
15 | CCOC(=O)[C@H](CCc1ccccc1)N[C@@H](C)C(=O)N1[C@@H](C(=O)O)C[C@H]2CCC[C@@H]21 |  | 37.2 µM (active) | 
16 | COc1cc(OC)c(C=CS(=O)(=O)Cc2ccc(OC)c(NCC(=O)O)c2)c(OC)c1 |  |  | 3.08%
17 | NC(=O)Nc1sc(-c2ccc(F)cc2)cc1C(N)=O |  | 10.5 µM (active) | 

Row | Structure (SMILES) | outcome | Potency | max response
18 | NC(=O)N1CCC(CC(=O)N2CCC([C@H]3c4ncc(Br)cc4CCc4cc(Cl)cc(Br)c43)CC2)CC1 |  | 10.5 µM (active) | 
19 | CC(O)(C#Cc1ccc2c(c1)N(c1nc(N)ncc1Cl)CC2)c1nccs1 (centres undefined) |  |  | -12.6%
20 | CN[C@H](CC(C)C)C(=O)N[C@H]1C(=O)N[C@@H](CC(N)=O)C(=O)N[C@@H]2C(=O)N[C@H]3C(=O)N[C@H](C(=O)N[C@H](C(=O)O)c4cc(O)cc(O)c4-c4cc3ccc4O)[C@H](O)c3ccc(c(Cl)c3)Oc3cc2cc(c3O[C@@H]2O[C@H](CO)[C@@H](O)[C@H](O)[C@@H]2O[C@H]2C[C@](C)(N)[C@H](O)[C@H](C)O2)Oc2ccc(cc2Cl)[C@H]1O | inactive |  | 
21 | CC(=O)NCC(=O)N1[C@H]2CC[C@H]1c1cc(Nc3ncc(C(F)(F)F)c(NC4CCC4)n3)ccc12 |  | 0.132 µM (active) | 
22 | CCCCCCCCCCCC(CC1OC(=O)C1CCCCCC)OC(=O)C(CC(C)C)NC=O (centres undefined) | inactive |  | 
23 | O=S(=O)(O)CCSSCCS(=O)(=O)O |  |  | -4.2%
24 | N#CC(=Cc1ccc(O)c(O)c1)C(=O)NCc1ccccc1 |  |  | -2.31%
25 | COc1cc(C)c(Sc2cnc(NC(=O)c3ccc(CNC(C)C(C)(C)C)cc3)s2)cc1C(=O)N1CCN(C(C)=O)CC1 (centres undefined) |  | 26.4 µM (active) | 
26 | CCCNC(=O)[C@H]1O[C@H]1C(=O)N[C@H](C(=O)N1CCC[C@@H]1C(=O)OC)C(C)CC (some centres undefined) | inactive |  | 
27 | C#CCC(Cc1cnc2nc(N)nc(N)c2n1)c1ccc(C(=O)N[C@@H](CCC(=O)O)C(=O)O)cc1 (some centres undefined) |  | 3.32 µM (active) | 
28 | Cn1cc(C2=C(c3c4n(c5ccccc35)CCC(CN)C4)C(=O)NC2=O)c2ccccc21 (centres undefined) |  | 37.2 µM (active) | 
29 | Cc1noc(-c2ccc(CSCCC(=O)O)cc2)c1NC(=O)OC(C)c1ccccc1Cl (centres undefined) |  |  | -23.2%
30 | Cc1nc(NC(=O)N2CCC[C@@H]2C(N)=O)sc1-c1ccnc(C(C)(C)C(F)(F)F)c1 |  | 3.32 µM (active) | 
31 | COC[C@H](NC(=O)c1cnc(C)s1)C(=O)N[C@@H](COC)C(=O)N[C@@H](Cc1ccccc1)C(=O)[C@@]1(C)CO1 |  | 0.662 µM (active) | 
32 | O=c1c(O)c(-c2ccc(O)c(O)c2)oc2cc(O)ccc12 | inactive |  | 
33 | CC(=O)ON=C1C(c2c(O)[nH]c3cc(Br)ccc23)=Nc2ccccc21 |  |  | -13.8%
